Some test systems named below: NCI-H23 lung; NCI-H226 lung; HOP-62 NSCLC; NCI-H460 lung; HOP-92 NSCLC; NCI-H522 lung; A549/ATCC NSCLC; 786-0 renal; COLO 205 colon; DU-145 prostate; K-562 leukemia; MALME-3M melanoma; MDA-MB-231 breast; RXF 393 renal; SF-268 CNS; SF-295 CNS; SF-539 CNS; UACC-257 melanoma; M14 melanoma.
Assay in all cases: NCI-60 one-dose screen, 48 h (100 = growth as untreated, 0 = no growth, -100 = all killed)
Holding throughout (settings): 10 µM unless noted

The structures appear in SMILES notation. Compounds without any hit were thinned out: in the full panel of roughly 83,000, 20% have a hit.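 Treatment: one concentration, 48 hours, 96-well format. Scoring: percent growth, with anything below 10 considered active.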 Unmarked numbers belong to inactive results. Activity calls are given as the source filed them.

Consider `CCCNC(=O)Oc1ccc(/C(=C(\C)c2ccccc2)c2ccc(OCCN3CCCCC3)cc2)cc1`, for which the growth in the experiment with NCI-H23 lung was 79.4%; with NCI-H226 lung it was 89.5%; in the experiment on HOP-62 NSCLC, 81.9%; in the experiment with NCI-H460 lung, 66.7%; in the experiment on HOP-92 NSCLC it was 80.7%; with NCI-H522 lung, 103%. In addition, the growth in the experiment on A549/ATCC NSCLC is 62.2%; in the experiment on 786-0 renal, 35.8%; in the experiment with COLO 205 colon, 38%; in the experiment on DU-145 prostate it was 87.9%; in the experiment on K-562 leukemia it was 10.2%; in the experiment on MALME-3M melanoma, 61.3%. Besides, the growth was 81.9% in the experiment with MDA-MB-231 breast; 64.4% in the experiment on RXF 393 renal; 72.6% in the experiment with SF-268 CNS; 55% in the experiment on SF-295 CNS; 37.5% with SF-539 CNS; -14.1% (active) in the experiment with UACC-257 melanoma. For the same compound, the growth in the experiment with M14 melanoma is 14.1%.
Consider `COc1ccc(-c2nc(N=Nc3c(O)[nH]c4ccccc34)nc(N3CCOCC3)c2C#N)cc1`, for which the growth in the experiment with NCI-H23 lung is 81.9%; with NCI-H226 lung, 38.4%; with HOP-62 NSCLC, 68%; in the experiment on NCI-H460 lung, 46.5%; in the experiment with HOP-92 NSCLC, 19.6%; with NCI-H522 lung, 72.1%. In addition, the growth in the experiment on A549/ATCC NSCLC was 51.7%; in the experiment with 786-0 renal it was 79.7%; in the experiment on COLO 205 colon, 67.8%; in the experiment with DU-145 prostate, 63.7%; with K-562 leukemia, 75%; in the experiment with MALME-3M melanoma, 51%. Further, the growth is 42.6% in the experiment on MDA-MB-231 breast; 62.4% in the experiment on SF-268 CNS; 86.4% with SF-295 CNS; -47.2% (active) in the experiment on SF-539 CNS; 73.6% with UACC-257 melanoma; 60.9% with M14 melanoma.
Regarding `O=C(Nc1cccc(Cl)c1)Oc1c(Br)c(Br)c(Br)c(Br)c1Br`, the growth with NCI-H23 lung was 91%; in the experiment on NCI-H226 lung it was 81.3%; in the experiment with HOP-62 NSCLC, 56.1%; in the experiment with NCI-H460 lung, 99.7%; in the experiment on HOP-92 NSCLC, 66.5%; in the experiment with NCI-H522 lung, 58.8%. Also, the growth was 73.7% in the experiment on A549/ATCC NSCLC; 93.8% with 786-0 renal; 100% in the experiment on COLO 205 colon; 105% with DU-145 prostate; 78.5% in the experiment with K-562 leukemia; 90.7% in the experiment on MALME-3M melanoma. The growth in the experiment with MDA-MB-231 breast is 103%; with SF-268 CNS, 91.4%; in the experiment with SF-295 CNS, 79.2%; in the experiment with SF-539 CNS, 98.1%; with UACC-257 melanoma it was 69.4%; in the experiment on M14 melanoma, 90.9%.
As to `CCCCCCCCN1C(=O)/C(=c2\sc3n(c2=O)C2C(NN=3)N(CC)C(=O)N2CC)c2ccccc21` (stereo not given), the growth in the experiment with NCI-H23 lung was 79.1%; in the experiment with NCI-H226 lung, 91.9%; in the experiment on HOP-62 NSCLC, 47.3%; in the experiment on NCI-H460 lung, 88%; in the experiment with HOP-92 NSCLC it was 62.7%; with NCI-H522 lung, 66.6%. The growth in the experiment on A549/ATCC NSCLC was 75.9%; in the experiment with 786-0 renal it was 65.7%; with COLO 205 colon it was 104%; in the experiment on DU-145 prostate, 97.8%; with K-562 leukemia, 92.6%; in the experiment on MALME-3M melanoma, 82.6%. In addition, the growth with MDA-MB-231 breast is 71.5%; in the experiment on SF-268 CNS it was 65.3%; in the experiment with SF-295 CNS it was 73%; in the experiment on SF-539 CNS, 59.9%; with UACC-257 melanoma, 96.3%; in the experiment on M14 melanoma, 95.4%.
Take `COc1ccc(Cn2nc3c(c2-c2cc(OC)c(OC)c(OC)c2)-c2oncc2CC3)cc1`: the growth with NCI-H23 lung was 79.8%; in the experiment with NCI-H226 lung, 106%; with HOP-62 NSCLC, 96.7%; in the experiment with NCI-H460 lung it was 107%; in the experiment with HOP-92 NSCLC it was 78.2%; in the experiment on NCI-H522 lung it was 12.7%. Besides, the growth in the experiment on 786-0 renal was 85.1%; in the experiment on COLO 205 colon it was 99.1%; in the experiment on DU-145 prostate it was 105%; in the experiment with K-562 leukemia, 39.9%; in the experiment on MALME-3M melanoma, 93.7%; in the experiment on MDA-MB-231 breast it was 65.8%. Also, the growth in the experiment on SF-268 CNS was 96.7%; with SF-295 CNS, 77.2%; with SF-539 CNS, 89.1%; in the experiment with UACC-257 melanoma, 104%; with M14 melanoma, 84.6%.
For the compound `O=C1Nc2c(ccc(Cl)c2Cl)/C1=C/c1ccccn1`, the growth is 81.5% with NCI-H23 lung; 93.5% in the experiment on NCI-H226 lung; 88.5% in the experiment on HOP-62 NSCLC; 97.6% in the experiment on NCI-H460 lung; 66.2% in the experiment with HOP-92 NSCLC; 71% with NCI-H522 lung. Also, the growth with A549/ATCC NSCLC was 13%; in the experiment with 786-0 renal, 12.5%; with COLO 205 colon, 108%; in the experiment with DU-145 prostate, 104%; with MALME-3M melanoma it was 85.5%; in the experiment on MDA-MB-231 breast, 84.7%. The growth in the experiment with SF-268 CNS is 84.8%; with SF-295 CNS, 107%; in the experiment with SF-539 CNS, 92.8%; in the experiment with UACC-257 melanoma, -20.9% (active); in the experiment with M14 melanoma, 69.9%.
For the compound `FCc1nc2nc(Cl)c(Cl)nc2[nH]1`, the growth in the experiment on NCI-H23 lung was 99.3%; with NCI-H226 lung, 104%; in the experiment with HOP-62 NSCLC, 94.8%; with NCI-H460 lung, 108%; in the experiment on HOP-92 NSCLC, 81.2%; in the experiment on NCI-H522 lung, 95.9%. The growth with A549/ATCC NSCLC is 98.9%; in the experiment on 786-0 renal, 103%; in the experiment with COLO 205 colon it was 109%; in the experiment with DU-145 prostate, 104%; in the experiment with K-562 leukemia, 93%; in the experiment on MALME-3M melanoma, 97.3%. Also, the growth with MDA-MB-231 breast is 128%; in the experiment with RXF 393 renal, 105%; with SF-268 CNS, 94.9%; with SF-295 CNS it was 93.7%; with SF-539 CNS, 100%; in the experiment with UACC-257 melanoma it was 99.2%. Besides, the growth with M14 melanoma was 107%.
`NC(=S)N/N=C(/c1ccccc1)c1ccccc1N`: the growth with NCI-H23 lung was 94.9%; in the experiment with NCI-H226 lung, 82.2%; in the experiment on HOP-62 NSCLC, 98.5%; in the experiment with NCI-H460 lung it was 102%; in the experiment on HOP-92 NSCLC, 102%; in the experiment with NCI-H522 lung it was 88.9%. Further, the growth in the experiment on A549/ATCC NSCLC is 87.3%; in the experiment on 786-0 renal, 101%; in the experiment with COLO 205 colon it was 108%; in the experiment on DU-145 prostate it was 94.2%; with K-562 leukemia, 45.5%; with MALME-3M melanoma, 93.7%. Also, the growth is 85.8% with MDA-MB-231 breast; 105% in the experiment on RXF 393 renal; 92.9% in the experiment with SF-268 CNS; 82.5% in the experiment with SF-295 CNS; 99.6% in the experiment on SF-539 CNS; 54% in the experiment with UACC-257 melanoma. For the same compound, in the experiment on M14 melanoma, the growth was 88.2%.
